This excerpt belongs to a sample that is enriched for hits.
Tg IFNy HTS – inhibitors of Toxoplasma gondii growth with IFN-gamma. actives 3.8% (n = 69,000). activity change, negative = inhibition, % (test concentration not listed). Toxoplasma gondii growth in IFN-gamma-treated host cells; active compounds read low; in the data active means activity change below about -70%, passing the limit was not always enough;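 further: host cells are HeLa cells infected with Toxoplasma gondii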
The depositor's hits bear a star; i = inactive; ! = not confirmed by another sample.

SMILES	Tg IFNy HTS
COc1nc(N)nc2c1ncn2[C@@H]1O[C@H](CO)[C@@H](O)[C@@H]1O	14.4
Cc1onc(-c2ccccc2)c1C(=O)Nc1cccnc1	23.5
Cc1nc(OCC(=O)Nc2cc(F)ccc2F)c2ccccc2n1	-0.3
Nc1ncnc2c1ncn2C1CCCO1 (centres undefined)	15.9
CCOc1ccc(NC(=O)C2=C(C)C(=O)OC23CCN(Cc2ccccc2)CC3)cc1	30.5
CCN1CCOCC2(CCCN(C(=O)Cc3ccsc3)C2)C1 (centres undefined)	-80.3*
Cc1ccc(CC(=O)NCc2ccc(-c3[nH]ncc3C(=O)N(C)C)cc2)cc1	9.7
COc1ccccc1-c1nc(CSc2nc3c(c(=O)[nH]2)CN(Cc2ccccc2)CC3)c(C)o1	5.2
CCOC(=O)c1nnn(Cc2ccccc2Cl)c1N	15.1
COc1cccc(-c2noc(-c3c(O)c4ccccc4[nH]c3=O)n2)c1OC	22.9
COc1ccccc1OC(C)C(=O)N1CCc2[nH]nc(-c3ccccc3)c2C1 (centres undefined)	8.6
COc1cc(C)ccc1-c1c(-c2ccccc2)ncn1C(C)Cc1cnccn1 (centres undefined)	-4.2
COc1cccc(C(=O)NCCc2csc(-c3ccc(C(F)(F)F)cc3)n2)c1	i
Cc1ccc(S(=O)(=O)Nc2ccc3c(c2)C(=O)N([C@H](C)CO)C[C@@H](C)[C@H](CN(C)Cc2ccc(C(F)(F)F)cc2)O3)cc1	-20.0
CCn1ccc2cc(CCC(=O)NC(C)c3ccccn3)ccc21 (centres undefined)	-69.6
CN(C)C(=O)CNC(=O)c1cc(-c2cnc(N3CCOCC3)nc2)cn1CC1CC1	43.3
Nc1nccc(N2CCOC(CC(c3ccccc3)c3ccccc3)C2)n1 (centres undefined)	-60.7
COc1cccc(OC)c1C(=O)NCCc1sc(-c2cccc(F)c2)nc1C	69.3
COc1ccc(Cl)cc1S(=O)(=O)N1CCC2(CC1)Nc1cc(F)ccc1-n1cccc12	-28.1
CN1CCC(n2cnc(-c3ccccc3)c2-c2cccc3cccnc23)CC1	1.8
COc1ccccc1CC(=O)N1CCCC1c1cc2nc(C)cc(C(F)(F)F)n2n1 (centres undefined)	-20.9
Cc1ccc2c(CN3CCN(Cc4nc(-c5ccccc5Cl)oc4C)CC3)cc(=O)oc2c1	8.0
CCN1c2cc(C)ccc2-n2cccc2C12CCN(S(=O)(=O)c1ccc(C(C)(C)C)cc1)CC2	9.3
COCCN1C2(CCN(Cc3nccs3)C2)c2ccccc2S1(=O)=O (centres undefined)	2.7
C[C@H]1CCCCO[C@@H](CN(C)C(=O)C2CCCCC2)[C@@H](C)CN([C@@H](C)CO)C(=O)c2cc(NS(=O)(=O)c3ccccc3)ccc2O1	-30.6
SMILES	Tg IFNy HTS
COc1ccc(C(C)NC(=O)c2ccc(Cc3c(C)noc3C)s2)cc1F (centres undefined)	32.0
Cc1c(CN2CCC3(CC2)C(=O)N(Cc2ccccn2)C(=O)N3Cc2ccccc2)cnn1C	18.5
O=C(Oc1ccc(OCc2ccccc2)cc1)c1ccco1	40.4
Cc1ccc(CCC(=O)N2CCn3nc(C(=O)N4CCN(C)CC4)cc3C2)cc1	34.2
COc1cc2c(cc1CN1CCN(Cc3cccc(F)c3)CC1)OCCO2	-4.4
Cc1ccc(NC(=O)C(=O)NCCc2csc(-c3cccc(F)c3)n2)c(C)c1	-9.7
Cc1oc(-c2ccccc2)nc1CSc1nc2c(=O)[nH]cnc2n1CC1CCCO1 (centres undefined)	-47.4
COc1cccc(CNC(=O)c2c(O)c3cccnc3n(-c3ccccc3)c2=O)c1	-65.7
COc1ccc(F)c(-c2nc(OC)cc(OC)n2)c1	-16.1
O=S(=O)(c1ccccc1)N1CC2CN(Cc3ccc(Cl)cc3)C2C1 (centres undefined)	-105.6*
O=c1oc2ccccc2n1C1CCCN(CC2=Cc3ccccc3OC2)C1 (centres undefined)	1.5
CC(C)C(NC(=O)c1cc(-c2ccncc2)c2cnccc2n1)c1cccs1 (centres undefined)	-87.3*
COc1ccc(-c2nc(Nc3cccc(Cl)c3C)c3ccccc3n2)cc1	4.0
CCn1c(SCc2nc(-c3cccc(Cl)c3)oc2C)nc(=O)c2c(C(=O)OC)cc(C)nc21	i
O=C(CCc1cc(=O)[nH]o1)N1C[C@H]2CC=CC[C@H]2C1	0.8
O=C(Cn1ncc2c(N3CCN(c4ccccn4)CC3)ncnc21)Nc1ccc(F)cc1F	139.3
Cc1nc(Nc2ncc(C(=O)Nc3c(C)cccc3Cl)s2)cc(N2CCN(CCO)CC2)n1	-76.6*
CCc1nnc(NC(=O)CN2C[C@@H](C)N(Cc3ccco3)C[C@H]2C)s1	44.4
S=C(NCc1csc2ccccc12)c1ccccc1	-77.6*
Cc1nc(C)c(CC(=O)N(C)C(C)c2ccccn2)s1 (centres undefined)	6.6
O=C(Oc1cccccc1=O)c1ccccc1	0.1
Cc1ccc(C2(CN(CCN(C)C)C3CS(=O)(=O)CC3O)CCCCC2)cc1 (centres undefined)	14.2
CC(C)CN(Cc1ccsc1)C(=O)c1coc(CN2CCOCC2)c1	0.8
Cc1cn([C@@H]2C[C@@H](O)[C@H](CO)O2)c(=O)[nH]c1=O	1.0
O=C(NCc1csc(-c2cnccn2)n1)c1cc2ccccc2s1	-0.8
SMILES	Tg IFNy HTS
C=CCNC(=O)C1(Cc2ccc(-c3ccccc3F)cc2)CCCNC1 (centres undefined)	-36.1
CCCCC(=O)OCC(=O)[C@]1(O)Cc2c(O)c3c(c(O)c2[C@@H](O[C@H]2C[C@H](NC(=O)C(F)(F)F)[C@H](O)[C@H](C)O2)C1)C(=O)c1c(OC)cccc1C3=O	-73.1*
c1csc(-c2nc3ccc4ccccc4c3c3c2CCC3)c1	120.7
CSc1ccc(Cl)c(C(=O)Nc2ccc(-c3nc(Cn4cccn4)c(C)o3)cc2)c1	-92.9*
O=C(Nc1cccc(Cl)c1)Nc1ncc(CCNc2ncnc3ccsc23)s1	-73.1*
O=C(CCC1C(=O)Nc2ccccc21)NCc1cc(Cl)c2c(c1)OCCCO2 (centres undefined)	1.2
COc1ccc(CN2C(=O)N(CC(C)C)C3(CCN(Cc4cc(F)ccc4F)CC3)C2=O)cc1	7.5
CC(C)Cn1cncc1CNC(=O)c1cccc(CC2CCNCC2)c1	2.4
C[C@@H]1CN([C@H](C)CO)C(=O)c2cc(NS(=O)(=O)c3ccc(Cl)cc3)ccc2O[C@@H](C)CCCCO[C@@H]1CN(C)Cc1ccncc1	-111.7*
Cc1cccnc1CN1CCN(Cc2cn(CCC(N)=O)c3ccccc23)CC1	49.6
Cc1c(C)c(C)c(CSCc2n[nH]c(=S)n2-c2ccc(F)cc2)c(C)c1C	-86.4*
O=C1C(c2ccccc2)c2ccccc2N1Nc1ccc(Br)cc1 (centres undefined)	-19.4
O=C(CCC1Nc2c3ccccc3nc(=S)n2C1=O)N1CCN(c2ccc(F)cc2)CC1 (centres undefined)	13.8
O=C1NC(=O)C(c2ccccn2)(C2CCN(c3ncccc3Cl)CC2)N1 (centres undefined)	-2.1
Cc1nc(N2CCCC2)nc2c1CCN(c1ncc(F)cn1)CC2	-85.8*
O=C1C2C3C=CC(C3)C2C(=O)N1CCN1C(=O)C2C3C=CC(C3)C2C1=O (centres undefined)	1.9
CN1CCN(CCCN2c3ccccc3Sc3ccc(C(F)(F)F)cc32)CC1	-79.8*!
C[C@H]1O[C@@H](O[C@H]2[C@@H](O)C[C@H](O[C@H]3[C@@H](O)C[C@H](O[C@H]4CC[C@]5(C)C6CC[C@]7(C)[C@@H](C8=CC(=O)OC8)CC[C@]7(O)C6CC[C@@H]5C4)O[C@@H]3C)O[C@@H]2C)C[C@H](O)[C@@H]1O (some centres undefined)	-79.7*!
